In all, about 320,000 compounds went through this assay and about 1,300 (0.41%) were called active. Roughly 3% stayed inconclusive and do not appear here. No rule for the calls is given here. A selection follows. Results with a measured potency or affinity are listed apart.
Experiment: growth inhibition of non-replicating M. tuberculosis (AID 488890);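 also: plate controls were DMSO cells for no effect and high antibiotic wells for full effect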
Details: Mycobacterium tuberculosis non-replicating, at 25 µM, stronger effect = higher value

Question: For `CC(C)c1ccc(NC2CCCN(C(=O)c3ccc(Cn4cnnn4)cc3)C2)cc1` (centres undefined), which inhibition is on record?
Answer: The inhibition was 10.9%.

Question: With `CS(=O)(=O)N1CCCC(C(=O)Nc2ccc(F)c(F)c2)C1` (centres undefined) as the molecule, how does the inhibition read?
Answer: The inhibition was -12.2%.

Question: For `Nn1c(SCC(=O)Nc2ccc3c(c2)OCCO3)nncc1=O`, which inhibition is on record?
Answer: Its inhibition is -11.2%.

Question: With `NC(=O)c1ccccc1N/C=C/C(=O)c1ccco1` as the molecule, how does the inhibition read?
Answer: The inhibition was -0.65%.

Question: With `CCOc1ccccc1N/C=C/C(=O)C(C)(C)C` as the molecule, how does the inhibition read?
Answer: The inhibition was 0.25%.

Question: With `Cc1ccc(N/C=C/C(=O)C(C)(C)C)c(O)c1` as the molecule, how does the inhibition read?
Answer: The inhibition was 6.34%.

Question: With `Cc1ccc(N/C=C/C(=O)c2ccco2)c(O)c1` as the molecule, how does the inhibition read?
Answer: Its inhibition is 12.5%.

Question: With `C=C(C)COc1ccc(-c2[nH]ncc2Oc2ccc(OC)cc2)c(O)c1` as the molecule, how does the inhibition read?
Answer: The inhibition was -5.21%.

Question: Which inhibition does the source give for `COc1ccc(C(c2c(N)[nH]c(=S)[nH]c2=O)c2c(N)[nH]c(=S)[nH]c2=O)cc1` here?
Answer: Its inhibition is -18.4%.

Question: Which inhibition does the source give for `COc1ccc(-c2nc(CCl)cs2)cc1` here?
Answer: The inhibition was 7.52%.

Question: Which inhibition does the source give for `COc1ccc(-c2csc(-c3ccc(O)cc3)n2)cc1` here?
Answer: The inhibition was 40%.

Question: For `O=C(CSc1c2c(nc3cc(Cl)ccc13)CCCC2)NCCCN1CCOCC1`, which inhibition is on record?
Answer: Its inhibition is 50%.

Question: Which inhibition does the source give for `Cc1[nH]c(=S)c(C#N)c2c1CCCC2` here?
Answer: Its inhibition is 16.1%.

Question: Which inhibition does the source give for `COc1ccc(CNc2nc3nc(C)c(Cl)c(=O)n3[nH]2)cc1` here?
Answer: Its inhibition is 28.1%.

Question: Which inhibition does the source give for `CC(OC(=O)c1cc(S(=O)(=O)N2CCOCC2)ccc1Br)C(=O)N1CCOCC1` (centres undefined) here?
Answer: Its inhibition is 6.34%.

Question: Which inhibition does the source give for `CCC1Oc2ccccc2N(CC(=O)NCCCN2CCCCC2CC)C1=O` (centres undefined) here?
Answer: Its inhibition is 1.4%.

Question: With `NS(=O)(=O)c1ccc(NC2=CC(=O)C(=O)c3ccccc32)cc1` as the molecule, how does the inhibition read?
Answer: Its inhibition is 36.2%.

Question: Which inhibition does the source give for `CCOC(=O)c1ccc(NC(=O)C(C)N2C(=O)c3ccccc3C2=O)cc1` (centres undefined) here?
Answer: Its inhibition is -8.22%.

Question: Which inhibition does the source give for `O=C1C=C(Nc2ccccc2)C(=O)c2ccccc21` here?
Answer: The inhibition was 56.9%.

Question: With `CCOC(=O)c1ccc(NC2c3ccccc3C(=O)N2c2ccccn2)cc1` (centres undefined) as the molecule, how does the inhibition read?
Answer: The inhibition was -6.64%.

Question: Which inhibition does the source give for `CCOC(=O)c1ccccc1NC1OC(=O)c2ccccc21` (centres undefined) here?
Answer: The inhibition was -8.12%.

Question: For `CC(=O)Nc1ccc(NC2=CC(=O)c3ccccc3C2=O)cc1`, which inhibition is on record?
Answer: Its inhibition is -2.89%.

Question: Which inhibition does the source give for `CCOC(=O)c1c(C)[nH]c(C(=O)COC(=O)Cn2cc(C(F)(F)F)ccc2=O)c1C` here?
Answer: Its inhibition is 2.63%.

Question: Which inhibition does the source give for `CCCc1nnc(NC(=O)CCC(=O)Nc2ccc(F)cc2)s1` here?
Answer: Its inhibition is -5.14%.

Question: For `CCN(C(=O)c1ccc(Cl)c(S(=O)(=O)Nc2c(C)n(C)n(-c3ccccc3)c2=O)c1)c1ccccc1`, which inhibition is on record?
Answer: The inhibition was 5.47%.

Question: With `CCN(CC)C(=O)Cn1cc(C(=O)C(=O)N2CCCc3ccccc32)c2ccccc21` as the molecule, how does the inhibition read?
Answer: The inhibition was 16.8%.

Question: With `Cc1cc(/C=C2\NC(=O)NC2=O)c(C)n1-c1cccnc1` as the molecule, how does the inhibition read?
Answer: Its inhibition is -6.79%.

Question: With `S=C(Nc1ccccc1)N1CCC(Cc2ccccc2)CC1` as the molecule, how does the inhibition read?
Answer: Its inhibition is 5.68%.

Question: Which inhibition does the source give for `O=C(N/N=C/c1cc(Br)ccc1O)c1cccc(N2CCCC2=O)c1` here?
Answer: The inhibition was 54.7%.

Question: For `COc1ccc(O)c(/C=N/NC(=O)c2cccc(N3CCCC3=O)c2)c1`, which inhibition is on record?
Answer: Its inhibition is 5.55%.

Question: For `CCC1(CC)C(=O)N(C)C(=O)NC1=NC`, which inhibition is on record?
Answer: Its inhibition is -9.72%.

Question: For `O=C(N/N=C/c1ccccc1[N+](=O)[O-])c1cccs1`, which inhibition is on record?
Answer: Its inhibition is 55.4%.

Question: With `O=[N+]([O-])c1cccc(/C=N\N=C2c3ccccc3-c3ccccc32)c1O` as the molecule, how does the inhibition read?
Answer: Its inhibition is 22%.

Question: With `CN(C)/N=C/c1cc([N+](=O)[O-])ccc1O` as the molecule, how does the inhibition read?
Answer: The inhibition was -5.98%.

Question: With `O=[N+]([O-])c1cccc(C=Nc2cccc3ccccc23)c1O` as the molecule, how does the inhibition read?
Answer: Its inhibition is 55.1%.

Question: With `O=[N+]([O-])c1ccc(O)c(/C=N\N=C2c3ccccc3-c3ccccc32)c1` as the molecule, how does the inhibition read?
Answer: Its inhibition is 72.8%.

Question: For `O=C(N/N=C\c1cc2c(cc1[N+](=O)[O-])OCO2)c1cccs1`, which inhibition is on record?
Answer: The inhibition was 16.5%.

Question: With `c1ccc(CN2CCNCC2)nc1` as the molecule, how does the inhibition read?
Answer: Its inhibition is -22.1%.

Question: For `CCOc1ncccc1C(=O)OCC(=O)N1CCN(S(=O)(=O)c2ccccc2)CC1`, which inhibition is on record?
Answer: Its inhibition is -4.22%.

Question: Which inhibition does the source give for `CCOc1ccc(/C=N/OCC(=O)NCc2ccc3c(c2)OCO3)cc1OC` here?
Answer: Its inhibition is 13%.

Question: For `CCNC(=O)CSc1nnc(-c2cccs2)o1`, which inhibition is on record?
Answer: Its inhibition is 61.4%.

Question: With `Cc1ccc(S(=O)(=O)Nc2cccc3ncccc23)cc1` as the molecule, how does the inhibition read?
Answer: Its inhibition is 15.3%.

Question: With `Cc1ccc(S(=O)(=O)Nc2ccnc3ccccc23)cc1` as the molecule, how does the inhibition read?
Answer: Its inhibition is -9.89%.

Question: With `O=C(NNC1OC(CO)C(O)C(O)C1O)c1cccnc1` (centres undefined) as the molecule, how does the inhibition read?
Answer: Its inhibition is -18.5%.

Question: Which inhibition does the source give for `CCOC(=O)c1c(-n2cnnn2)sc2c1CCCC2` here?
Answer: The inhibition was 0.53%.

Question: With `CCCS(=O)(=O)c1nc(S(=O)(=O)c2ccc(Cl)cc2)c(N2CCC(O)CC2)s1` as the molecule, how does the inhibition read?
Answer: The inhibition was 9.91%.

Question: With `CCc1cccc2c(C#N)cn(CC(=O)NCCOC)c12` as the molecule, how does the inhibition read?
Answer: Its inhibition is 2.34%.

Question: Which inhibition does the source give for `CC(C)OC(=O)Cn1cc(C#N)c2ccccc21` here?
Answer: The inhibition was 17%.

Question: With `CCn1c(-c2ccccc2)ccc(C#N)c1=O` as the molecule, how does the inhibition read?
Answer: The inhibition was -0.3%.

Question: Which inhibition does the source give for `CCOC(=O)Cn1c(-c2ccccc2)cc(SC)c(C#N)c1=O` here?
Answer: Its inhibition is 37.8%.

Question: Which inhibition does the source give for `COC(=O)Cn1cc(C#N)c2ccccc21` here?
Answer: Its inhibition is 51.2%.

Question: For `CCc1cccc2c(C#N)cn(CC(=O)N3CCOCC3)c12`, which inhibition is on record?
Answer: The inhibition was -9.31%.

Question: Which inhibition does the source give for `Cc1cc(Cl)ccc1OCC(=O)Nc1cccnc1` here?
Answer: The inhibition was 41%.

Question: For `C[C@]12C(=O)N(c3ccccc3)C(=O)N1[C@H]1c3ccccc3OC[C@@H]1[C@H]2c1ccccc1`, which inhibition is on record?
Answer: The inhibition was 79%.

Question: For `Cn1c2ccccc2c2cc(/C=N/NC(=O)c3cc(O)cc(O)c3)ccc21`, which inhibition is on record?
Answer: The inhibition was -7.45%.

Question: Which inhibition does the source give for `O=C(O)c1cccc(NS(=O)(=O)/C=C/c2ccccc2)c1` here?
Answer: The inhibition was -0.77%.

Question: For `O=C(O)c1ccc(NS(=O)(=O)/C=C/c2ccccc2)cc1`, which inhibition is on record?
Answer: The inhibition was -4.07%.

Question: Which inhibition does the source give for `CC(=O)Nc1ccc(NC(=S)NC(=O)C2CCCC2)cc1` here?
Answer: Its inhibition is 30.2%.

Question: For `O=C(Nc1ccc(F)cc1)C1CCCCC1`, which inhibition is on record?
Answer: Its inhibition is 42.2%.

Question: With `OCC1(CCOc2ccccc2)CCN(Cc2ccc3c(c2)OCCO3)CC1` as the molecule, how does the inhibition read?
Answer: Its inhibition is 14.7%.

Question: With `COC(=O)C(NC(C)=O)(Nc1nc2ccc(S(C)(=O)=O)cc2s1)C(F)(F)F` (centres undefined) as the molecule, how does the inhibition read?
Answer: The inhibition was -2.55%.

Question: For `COc1ccccc1C(CCNCc1ccccc1)c1ccc(OC(C)C)cc1` (centres undefined), which inhibition is on record?
Answer: The inhibition was 68.5%.

Question: For `COc1ccc(C(CCNCc2ccc(OC)c(OC)c2)c2ccc(F)cc2)cc1` (centres undefined), which inhibition is on record?
Answer: The inhibition was 76.8%.

Question: For `O=C(O)c1cc2c(N3CCC(Cc4ccccc4)CC3)ncnc2s1`, which inhibition is on record?
Answer: The inhibition was 11.8%.

Question: With `c1ccc2c(Cn3ccnc3)cccc2c1` as the molecule, how does the inhibition read?
Answer: Its inhibition is -22.3%.

Question: Which inhibition does the source give for `CN(C)C1=NC[C@H](Cc2ccccc2)N1CCCC1CCCC1` here?
Answer: The inhibition was 77%.

Question: With `NC1=NC[C@@H](Cc2ccc(O)cc2)N1CCc1cccc2ccccc12` as the molecule, how does the inhibition read?
Answer: Its inhibition is 64.2%.

Question: With `CC(C)C[C@H]1CN=C(Nc2ccccc2)N1CCC1CCCC1` as the molecule, how does the inhibition read?
Answer: The inhibition was 65.2%.

Question: Which inhibition does the source give for `NC1=NC[C@H](Cc2ccccc2)N1CC1CCCCC1` here?
Answer: The inhibition was 17%.

Question: With `CC(C)C[C@H]1CN=C(Nc2ccccc2)N1CCC1CCCCC1` as the molecule, how does the inhibition read?
Answer: The inhibition was 25.8%.

Question: Which inhibition does the source give for `NC1=NC[C@H](Cc2ccc(O)cc2)N1CCc1cccc(F)c1` here?
Answer: Its inhibition is 1.77%.

Question: For `CCC(=O)N1CCc2cc(S(=O)(=O)N3CCN(c4cc(C)ccc4C)CC3)ccc21`, which inhibition is on record?
Answer: Its inhibition is -5.69%.

Question: Which inhibition does the source give for `COc1ccc(-c2cn3nc(C)c(C)nc3n2)cc1OC` here?
Answer: Its inhibition is -17%.

Question: Which inhibition does the source give for `Cc1nnc(Sc2c(-c3ccccc3)c3ccc(Cl)cc3[nH]c2=O)s1` here?
Answer: The inhibition was 31.4%.

— PubChem BioAssay AID488890 (Southern Research Specialized Biocontainment Screening …, 2010)
